The list is not random: actives were taken first. Their share in the collection is about 0.93%.
F508del corr – CFTR F508del correction in bronchial cells. hit rate 0.36% among 350,000. CFBE cells, YFP halide quenching; stimulated with forskolin plus potentiator P3; % fluorescence drop versus neutral controls. activity (quench increase), % at 7.58 µM;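 active means mean added fluorescence quench of at least 8% versus neutral control, with both replicates also reaching 8%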;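 further: cells transiently co-express mutant CFTR-F508del with the halide-sensitive YFP; corrector assay measuring rescue of mutant channel to the surface after 24 h compound exposure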
Jurkat NFkB inh – inhibitors of the PMA/ionomycin-induced NF-kB reporter in Jurkat cells; PMA/ionomycin-induced NF-kB luciferase reporter, luminescence; AID 435003; inhibition, % at 4 µM; hit rate 0.53% among 330,000; in the data active means inhibition above about 50%
697 NFkB inh – lowers PMA/ionomycin-induced NF-kB signal in 697 B cells; hit rate 0.33% among 330,000; 697 B-cell NF-kB luciferase reporter, 16 h; inhibition, % at 4 µM; in the data active means inhibition above about 35%
HIF activator – HIF pathway transcriptional activation; hit rate 0.32% among 300,000; activation, % at 7.5 µM (by protocol); AID 1910; U2OS HRE-luciferase reporter, luminescence; normalized: DMSO 0%, desferrioxamine 100%;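 active means mean activation of at least 10% of the iron chelator positive control signal, with at least half of replicates also reaching 10%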
Numbers without * were called inactive; / = no result given; ! = not confirmed by another sample.

SMILES	F508del corr	Jurkat NFkB inh	697 NFkB inh	HIF activator
Cc1cc2oc(=O)cc(-c3ccccc3)c2c(C)c1-c1ccc(O)cc1	9.2*	/	19	/
CCC(=O)N(C)C[C@H]1Oc2cc(C#Cc3ccncc3)ccc2S(=O)(=O)N([C@H](C)CO)C[C@H]1C	4	/	/	/
N=C1/C(=C/c2cccn2CCOc2ccccc2)C(=O)N=C2SC=C(c3ccccc3)N12	13*	0	-9	1
CCN1C(=O)c2cccc3c(N)ccc(c23)C1=O	19*	-3	-6	-1
O=C(NCC[C@@H]1CC[C@H](NC(=O)c2ccc3c(c2)OCO3)[C@H](CO)O1)Nc1ccc(Cl)cc1	-1	/	/	/
O=C1CCCC(O)=C1C=Nc1cccc(C(F)(F)F)c1	-1	10	-8	714*
COc1ccccc1N=C1NC(=O)/C(=C/c2ccc(N(C)C)cc2)S1	15*	49	-81	3
COc1cccc(-c2cnc3c(c2)C(=O)N([C@@H](C)CO)C[C@@H](C)[C@@H](CN(C)CC2CC2)O3)c1	-2	/	/	/
CN1c2ccc(C#Cc3cccnc3)cc2[C@@H]2[C@@H](CCN2C(=O)c2cccc(F)c2)[C@H]1CO	3	/	/	/
CCN(CC)c1ccc(/C=N/NC(=O)c2ccoc2C)c(O)c1	2	-43	-249	64*
CCOc1ccc(C(=O)NNC(=O)CCNC(=O)c2ccc(Br)cc2)cc1OC	21*	-12	-3	/
N#Cc1cc(Sc2ccccn2)c([N+](=O)[O-])cc1C#N	13*	-8	24	0
COc1ccc([C@H]2C[C@H](O)[C@@H](n3cc(-c4ccc(F)cc4)nn3)CN2Cc2cccs2)cc1	8.1*	/	/	/
CCC(=O)N1CCN(c2nc(CC)nc3sc4c(c23)CCCC4)CC1	1	-3	-16	-1
COc1ccc(Cn2c(C3CC3)nc3ccc(NC(=O)c4cccnc4)cc3c2=O)cc1	/	-2	-88	4
O=C(C[C@H]1CC[C@H]2[C@@H](COC[C@@H](O)CN2C(=O)c2cccnc2)O1)NCc1ccccc1	-1	/	/	/
CCCCc1c(C)nc(N)[nH]c1=O	/	4	14	20*
COc1ccc(S(=O)(=O)N2CCOC2CNC(=O)C(=O)NCc2ccc3c(c2)OCO3)cc1OC (stereo not drawn)	2	-21	0	219*
COc1ccc([C@@H]2[C@@H]3C(=O)N(C(C)(C)C)C(=O)[C@@H]3[C@]3(Cc4ccccc4)C(=O)N(c4ccc(C(F)(F)F)cc4)C(=O)N23)cc1	9.0*	9	-1	0
O=C(Nc1nc(-c2ccccn2)cs1)c1ccc(F)c(S(=O)(=O)N2CCOCC2)c1	22*	14	-56	/
O=C(COc1cccc(NC(=O)c2cccs2)c1)c1ccc(F)cc1	-1	-7	-15	-1
Cn1cccc1C(=O)OCC(=O)NCc1ccc2c(c1)OCO2	37*	6	8	/
CCOC(=O)c1c(S(=O)(=O)N2CCCC2)c(C)n(C)c1C	1	16	14	48*
CCOc1ccc(C(=O)NCC2CCCO2)cc1OCC (stereo not drawn)	1	1	-5	11*
CN1CCN(c2ccc([N+](=O)[O-])cc2C(=O)c2ccc(Cl)cc2)CC1	/	46	-38	1
SMILES	F508del corr	Jurkat NFkB inh	697 NFkB inh	HIF activator
C[C@@H]1CN([C@@H](C)CO)C(=O)c2cccc(NC(=O)Nc3ccc4c(c3)OCO4)c2O[C@H]1CN(C)S(=O)(=O)c1ccccc1	9.0*	/	/	/
COc1ccccc1C(=O)N1C[C@@H]2[C@H](c3ccccc31)[C@@H](CO)N2C(=O)C1CCCC1	0	/	/	/
Cc1ccc(C(=O)Nc2nc(-c3ccccn3)cs2)cc1S(=O)(=O)N1CCOCC1	3	36	-58	/
COc1cc2ccccc2cc1C(=O)Nc1ccc(C)cc1	3	-89	-190	11*
COc1ccc(C(=O)NCC2CCCO2)cc1OC (stereo not drawn)	2	8	13	0
C[C@H]1CN([C@@H](C)CO)C(=O)c2cc(C#Cc3ccccn3)cnc2O[C@@H]1CN(C)CC1CCCC1	-3	/	/	/
Oc1c(C=C2N=c3ccccc3=N2)sc(=S)n1-c1ccccc1	-1	-3	-25	22*
COc1ccc(F)cc1CSc1nnnn1-c1ccc(O)cc1	0	15	-11	477*
Cc1ccccc1CN1C(=O)CSc2ccc(C(=O)N3CCOCC3)cc21	/	-11	-2	23*
CO[C@@H](CN(C)C(=O)c1ccc2c(c1)OCO2)[C@@H](C)CN([C@@H](C)CO)S(=O)(=O)c1ccc(C)cc1	-1	/	/	/
COc1ccc(NC(=O)CSc2nc3c(c(=O)[nH]2)CCC3)cc1OC	/	8	21	12*
COc1ccc(NC(=O)N[C@H]2CC[C@H](CCNC(=O)Cc3ccncc3)O[C@@H]2CO)cc1	1	/	/	/
Cc1ccc(C(=O)CNc2ccc(Cl)cc2)cc1	12*	-2	10	2
Cc1noc(C)c1S(=O)(=O)Nc1ccc2c(c1)C(=O)N([C@@H](C)CO)C[C@@H](C)[C@@H](CN(C)C(=O)Nc1ccc(F)cc1)O2	-1	/	/	/
CCOC(=O)c1c(-c2ccccc2)oc2cc(CN(C)C)c(O)c(CN(C)C)c12	3	16	-55	12*
COc1ccc(CCNC(=O)c2ccc3c(c2)OCCO3)cc1	-1	-33	-28	3
CCCCNCCCOc1ccc(C)cc1Br	-1	15	-6	0
COc1cccc(/C=N\NC(=O)c2ccc(Cn3cc(Br)c([N+](=O)[O-])n3)o2)c1O	4	5	-108	18*
Cc1ccccc1NC(=O)c1cc2ccccc2o1	-2	-109	-13	2
O=S(=O)(c1ccc(F)cc1)N1CCCCN2[C@@H](CO)[C@H](c3ccc(-c4ccccc4F)cc3)[C@@H]2C1	-1	/	/	/
C[C@H]1CCCCO[C@@H](CN(C)C(=O)Nc2ccc(C(F)(F)F)cc2)[C@@H](C)CN([C@@H](C)CO)C(=O)c2cc(NC(=O)Nc3ccc4c(c3)OCO4)ccc2O1	8.1*	/	/	/
CCCN(C)C[C@H]1Oc2cc(C#C[C@@H](C)O)ccc2S(=O)(=O)N([C@H](C)CO)C[C@H]1C	-2	/	/	/
CO[C@@H]1CN(C)C(=O)c2ccc(NC(=O)c3ccc(F)cc3)cc2OC[C@@H](C)NC[C@@H]1C	-1	/	/	/
Cc1ccc(NC(=O)CCC(=O)N/N=C/c2ccc(O)cc2O)cc1	3	14	16	135*
C[C@H]1CN([C@@H](C)CO)S(=O)(=O)c2ccc(/C=C/c3ccccc3)cc2O[C@H]1CN(C)Cc1ccccc1	8.0*	/	/	/
SMILES	F508del corr	Jurkat NFkB inh	697 NFkB inh	HIF activator
C[C@H](CO)N1C[C@H](C)[C@@H](CN(C)Cc2ccccc2)Oc2cc(/C=C/c3ccccc3)ccc2S1(=O)=O	1	/	/	/
C[C@H](CO)N1C[C@H](C)[C@@H](CN(C)Cc2ccc(C(=O)Nc3ccccc3N)cc2)Oc2ccc(NC(=O)c3ccncc3)cc2C1=O	0	/	/	/
O=C(Nc1ncccc1O)c1ccc2c(c1)OCO2	0	-37	-130	9.7*
C[C@@H]1CCCCO[C@@H](CN(C)C(=O)NC2CCCCC2)[C@@H](C)CN([C@@H](C)CO)C(=O)c2cc(NC(=O)CCC(F)(F)F)ccc2O1	-1	/	/	/
O=C1C=C(c2ccc3ncccc3c2)C[C@@H](c2ccc(F)cc2)C1	/	22	-10	/
c1ccc(-c2nnc(-c3ccccn3)nc2NC2CCCCC2)cc1	/	48	-42	472*

Source: PubChem (several laboratories)
